Compounds with a hit are over-represented: about 4.1% of the library has one in this group of screens.
DAX1 inh-1 – DAX1 (NR0B1) inhibitors, primary screen, cell-based, HEK293, Gal4-DAX1, luciferase luminescence. HEK293 Gal4-DAX1 luciferase reporter. inhibition, % at 6.75 µM. 340,000 compounds, 0.99% hits. AID 504766, 2011;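 active = inhibition above the mean over all tested compounds plus 3 SD, cut at about 4.2% in these data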;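 also: 0% = DAX1-transfected cells with DMSO and 100% = empty-vector control cells with DMSO; inhibition shows as a rise in luminescence from relieved DAX1 repression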
Target sequence (P51843 207-470 limits assumed): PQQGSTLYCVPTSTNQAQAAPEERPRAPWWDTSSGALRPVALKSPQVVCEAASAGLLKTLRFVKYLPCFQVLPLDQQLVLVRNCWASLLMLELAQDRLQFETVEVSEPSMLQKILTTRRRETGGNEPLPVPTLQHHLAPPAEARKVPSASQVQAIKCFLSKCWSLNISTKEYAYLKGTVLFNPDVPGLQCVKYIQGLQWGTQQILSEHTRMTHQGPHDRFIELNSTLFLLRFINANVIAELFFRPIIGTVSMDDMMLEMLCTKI
ssDAF12 agonist – S. stercoralis DAF-12 nuclear receptor activators, primary screen, cell-based, luminescence, HEK293, GRIP1 co-expression, lit1-tk-luc; Nuclear hormone receptor DAF-12 (Strongyloides stercoralis); HEK293 ssDAF-12/GRIP1 lit1-tk-luc reporter; % of 3 µM dafachronic acid response; activation, % at 6.8 µM; 370,000 compounds, 1% hits; AID 652126, 2013;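 active = activation above the mean over all tested compounds plus 3 SD, cut at about 0.9% in these data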;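 also: 0% = DMSO-only wells and 100% = 3 µM delta7-dafachronic acid wells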
hcDAF12 agonist – H. contortus DAF-12 nuclear receptor activators, primary screen, cell-based, luminescence, HEK293, lit1-tk-luc reporter; HEK293 hcDAF-12 lit1-tk-luc reporter; 0% DMSO, 100% Δ7-dafachronic acid; activation, % at 6.8 µM; 370,000 compounds, 1.4% hits;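 active = activation above the mean of all tested compounds plus 3 SD, cut at about 5.5% in these data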;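 also: 100% = response to 3 µM Δ7-dafachronic acid high control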
DAX1 inh-2 – DAX1 (NR0B1) inhibitors on StAR promoter, primary screen, cell-based, luminescence, SF-1 (NR5A1), full-length DAX-1. 370,000 compounds, 1.1% hits. AID 652010, 2013. inhibition, % at 6.8 µM. HEK293T StAR-luciferase reporter, SF-1/DAX-1 repression relief;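 active = inhibition above the mean over all tested compounds plus 3 SD, cut at about 3.6% in these data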;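 also: 0% = DAX-1 cells with DMSO and 100% = cells lacking DAX-1 with DMSO; higher inhibition means more luminescence from relief of DAX-1 repression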
hgDAF-12 ag – H. glycines DAF-12 receptor agonists, primary screen, cell-based, luminescence, HEK293, GAL4 fusion, UAS-luciferase; HEK293 GAL4-hgDAF12 UAS-luciferase reporter, agonist luminescence; normalized to butyrate control; activation, % at 6.8 µM; 370,000 compounds, 1.8% hits; Nuclear hormone receptor DAF-12 (Heterodera glycines), GAL4 fusion;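 active = activation above a cutoff set at the mean of all screened compounds plus 3 SD, cut at about 10% in these data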;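 also: 0% = DMSO wells and 100% = sodium butyrate wells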
Numbers without * were called inactive; · = no result given.

SMILES	DAX1 inh-1	ssDAF12 agonist	hcDAF12 agonist	DAX1 inh-2	hgDAF-12 ag
COC(=O)CC1CCc2cc(C)cc(C(=O)CC(C)C)c2O1 (stereo not given)	·	-1	-1	·	2
CCNC(=O)OCCN1C(=O)CCC12CCC(c1ccc(Cl)cc1)CC2 (stereo not given)	·	-1	-2	-1	-3
Cc1cccc(NC(=O)Nc2ccccc2C(=O)N2CCCC2)c1	·	0	-1	0	-1
COc1ccc(S[C@]2(C(=O)N3CCCC3)CC(=O)N(P(=O)(OC)OC)[C@@H]2c2ccc(OC)cc2)cc1	·	-1	-2	-2	4
O=c1c(CN2CCN(c3cccc(Cl)c3)CC2)coc2c(Cl)cc(Cl)cc12	0	-1	1	-1	0
CCCc1nc2c3ccccc3ccn2c1Cc1ccccc1OC	·	0	3	0	6
CC(C)c1ccc(N=C2NN=C(c3cccs3)CS2)cc1	7.2*	0	2	3	6
CCCOc1ccc(-c2nnc(-c3ccncc3)o2)cc1	3	-1	1	1	11*
CCOC(=O)Cc1csc(NC(=O)c2cccs2)n1	0	-1	0	0	0
COc1ccc(C(=O)N/N=C/c2ccc(SC)cc2)cc1	0	-1	-2	0	11*
Cn1c(O)c(N=Nc2ccccc2)c2ccccc21	0	1.2*	4	0	0
COc1ccccc1C(=O)NC1CCCCN(Cc2ccc(Cl)cc2)C1=O (stereo not given)	·	-1	-2	-1	-1
COc1cccc(C(=O)OCC(=O)Nc2nnc(-c3ccccc3)o2)c1	5.3*	-1	1	1	3
Cc1ccc(C(=O)Cn2cnc3ccccc3c2=O)cc1C	1	-1	4	1	9
CCn1c(=O)cc(OCC(=O)NCCC(C)C)c2ccccc21	1	0.9*	0	0	-2
CC(C)CN1C(=O)C[C@]2(C(=O)N(C)c3ccc(NS(=O)(=O)c4ccc(F)cc4)cc32)C1c1ccccc1 (stereo not given in full)	·	-1	1	-1	2
C[C@@H]1ON(C)[C@H]2C[C@H]3c4[nH]c5c(-c6ccc7c(c6)OCO7)cccc5c4CCN3C(=O)[C@@H]12	·	-1	-1	1	1
c1ccc(-c2nnc(NC3=NCCC3)o2)cc1	-1	0	5	4.1*	10
Cc1ccc(O)c(NC(=S)NC(=O)/C=C/c2ccccc2)c1	1	-1	0	0	-1
COc1cccc(NC(=O)c2ccccc2-c2ccccc2C(=O)O)c1	0	-1	6.0*	1	0
Cc1cc(=O)nc2c3ccccc3n(CC(=O)NC(C)c3ccc4c(c3)OCCO4)n12 (stereo not given)	0	0	6.0*	0	0
CC(=O)Nc1ccc(-c2cc(C(=O)O)c3ccc(C)cc3n2)cc1	0	0	0	1	1
CCN(CC)CCn1c2c(c(SCC(=O)Nc3nc4ccccc4s3)nc1=O)CCC2	-1	0	5.8*	4	8
O=C(CSc1nnc(-c2cccc(Cl)c2)n1Cc1ccco1)Nc1ccc2c(c1)OCO2	·	-2	-2	-2	-1
C=CCc1cc(Cl)ccc1OCCOCCNCCOC	0	-1	-2	0	-2
SMILES	DAX1 inh-1	ssDAF12 agonist	hcDAF12 agonist	DAX1 inh-2	hgDAF-12 ag
Cc1ccsc1C(=O)OCc1cc(=O)n2ccsc2n1	2	0.9*	2	4.3*	13*
O=C(NCCc1ccc(Cl)cc1)c1ccc2ccccc2n1	0	-1	6.0*	0	5
Cc1ccc2nc(SCC(=O)c3ccc(O)cc3O)[nH]c2c1	3	0	5	2	11*
Cc1ccc(-c2csc(NC(=O)CSc3nc4ccccc4c(=O)n3CCCN(C)C)n2)cc1	2	-1	1	1	13*
CCCC1CCC2(CCC(=O)N2CCO)CC1 (stereo not given)	·	-2	-1	1	4
O=C(O)CSCC(=O)N1N=C2/C(=C/c3ccccc3)CCCC2C1c1ccccc1 (stereo not given)	-1	0	2	0	1
COC(=O)CCNC(=O)c1ccc2nc(Cc3ccc(OC)cc3)oc2c1	-1	-1	0	0	0
